From PubChem BioAssay (NCATS) come the findings set out here.

Inconclusive results are not listed. Activity calls are given as the source filed them. The call rests on the fitted dose curve; in most records, active means well fitted inhibition curve with a large enough effect; inconclusive means small, poorly fitted or top-dose-only effect; inactive means flat fitted curve, though single readings scatter.

Experiment in all cases: qHTS profiling for inhibitors of Plasmodium falciparum proliferation (AID 504749); further: nearly all actives have a fitted effect of over 60% in size
Common to all, as to conditions: P. falciparum in erythrocytes, SYBR Green DNA, 72 h; series mostly up to 28.7 µM

The subject of one experiment is DIV17. An outline of the steps: (§1)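 P. falciparum-infected erythrocytes (0.3% parasitemia, 2.5% hematocrit final) were exposed to compounds for 72 h at 37 C in 5% CO2, then lysed with SYBR Green buffer overnight at room temperature; parasite DNA fluorescence was normalized to artemisinin and DMSO controls.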
The subject of a further experiment is DIV30. A digest of the protocol: as §1
A further experiment concerns ECU. An outline of the steps:
as §1

The next experiment concerns FAB9. A digest of the protocol: as §1
The next experiment deals with GB4. An outline of the steps:
as §1

Another experiment deals with HB3. An outline of the steps:
as §1

For another experiment, the system named is ICS. A digest of the protocol:
as §1

Another experiment has as its system N140. An outline of the steps:
as §1

The test system of a further experiment is P93_24. An outline of the steps:
as §1

For a further experiment, the system named is PAD. An outline of the steps:
as §1

Another experiment relates to PC15. A digest of the protocol: as §1
The next experiment relates to PC26. An outline of the steps:
as §1

Another experiment concerns PC49. An outline of the steps: as §1
A further experiment relates to SC27B. A digest of the protocol: as §1
The next experiment concerns TAB113. A digest of the protocol: as §1
The next experiment deals with TAB165. An outline of the steps:
as §1

A further experiment relates to Dd2. A digest of the protocol: as §1
The test system of the next experiment is JCK. An outline of the steps:
as §1

Another experiment relates to P94_40. A digest of the protocol: as §1
Another experiment deals with TAB109. A digest of the protocol:
as §1
Potency means the concentration at half of the fitted maximal effect.

With `CNC(=O)c1cc(Oc2ccc(NC(=O)Nc3ccc(Cl)c(C(F)(F)F)c3)cc2)ccn1`, the Potency with DIV17 was 3.01 µM (active); in the experiment on DIV30 it was 1.07 µM (active); in the experiment on ECU it was 8.91 µM (active); in the experiment with GB4 it was 13.5 µM (active); in the experiment with HB3, 11.2 µM (active); in the experiment on ICS, 1.12 µM (active). The Potency in the experiment with N140 is 5.01 µM (active); in the experiment on P93_24, 10 µM (active); in the experiment on PAD it was 2.24 µM (active); in the experiment with PC15 it was 7.08 µM (active); in the experiment with PC26, 3.38 µM (active); in the experiment on PC49 it was 8.91 µM (active). The Potency in the experiment on SC27B was 5.01 µM (active); in the experiment on TAB113, 11.2 µM (active); in the experiment on TAB165, 5.62 µM (active). In addition, the Potency entry in the experiment with FAB9 was “inactive”.
Turning to `CCCCCCNC(=O)n1cc(F)c(=O)[nH]c1=O`, the Potency in the experiment with DIV17 was 8.49 µM (active); in the experiment on DIV30, 13.5 µM (active); with GB4, 8.49 µM (active); in the experiment with HB3, 8.91 µM (active); with ICS, 4.47 µM (active); with PAD, 10 µM (active). Moreover, the Potency in the experiment on TAB165 is 10 µM (active).
Consider `COC(=O)Nc1nc2ccc(C(=O)c3ccccc3)cc2[nH]1`, for which the Potency result in the experiment with DIV30, with Dd2, with ECU, in the experiment on FAB9, with HB3 and with ICS was “inactive” in each case. The Potency result with JCK, in the experiment with N140, in the experiment with P93_24, in the experiment with P94_40, with PAD and in the experiment with PC15 was “inactive” in each case. The Potency entry in the experiment with PC49, in the experiment on SC27B, in the experiment with TAB109, in the experiment with TAB113 and with TAB165 was “inactive” each time.
Consider `COc1ccc(C(=O)CC(=O)c2ccc(C(C)(C)C)cc2)cc1`, for which the Potency result in the experiment with DIV17, in the experiment with DIV30, with ECU, with FAB9, with GB4 and in the experiment with JCK was “inactive” throughout. Besides, the Potency result in the experiment on N140, in the experiment on P93_24, in the experiment with P94_40, in the experiment with PAD, in the experiment with PC15 and with PC26 was “inactive” each time. The Potency result with PC49, in the experiment with SC27B, in the experiment on TAB109, in the experiment on TAB113 and in the experiment on TAB165 was “inactive” each time.
In the case of `CC(C)OC(=O)C(C(=O)OC(C)C)=C1SC=CS1`, the Potency result in the experiment with DIV17, with Dd2, in the experiment with ECU, in the experiment on FAB9, in the experiment on GB4 and in the experiment with HB3 was “inactive” each time. The Potency entry in the experiment on ICS, with JCK, in the experiment with N140, with P93_24, in the experiment on PAD and in the experiment with PC15 was “inactive” in each case. Besides, the Potency result in the experiment with PC26, in the experiment on PC49, with SC27B, in the experiment on TAB109, in the experiment with TAB113 and in the experiment with TAB165 was “inactive” each time.
As to `CNNCc1ccc(C(=O)NC(C)C)cc1`, the Potency result with DIV30, in the experiment with Dd2, in the experiment on ECU, with FAB9, in the experiment on GB4 and with HB3 was “inactive” in each case. The Potency result in the experiment on JCK, in the experiment with N140, in the experiment with P93_24, with P94_40, in the experiment on PAD and with PC15 was “inactive” in each case. The Potency result with PC26, with PC49, with SC27B, in the experiment with TAB109, in the experiment with TAB113 and with TAB165 was “inactive” each time.
For the compound `CC(C)(C)C(=O)OCOP(=O)(COCCn1cnc2c(N)ncnc21)OCOC(=O)C(C)(C)C`, the Potency entry with DIV30, with ECU, in the experiment with FAB9, in the experiment with JCK, with PAD and with PC49 was “inactive” each time. Besides, the Potency result with SC27B was “inactive”.
Consider `CCC(C)(C)c1ccc(CC(C)CN2C[C@@H](C)O[C@@H](C)C2)cc1` (some centres not stated), for which the Potency entry with DIV17, with DIV30, in the experiment with ECU, with FAB9, in the experiment with GB4 and with JCK was “inactive” each time. The Potency entry in the experiment with N140, in the experiment with P93_24, with P94_40, in the experiment with PAD, in the experiment with PC15 and in the experiment on PC26 was “inactive” in each case. In addition, the Potency entry with PC49, in the experiment with SC27B, in the experiment with TAB109, in the experiment with TAB113 and with TAB165 was “inactive” in each case.
As to `CC(=O)Oc1ccccc1C(=O)Nc1ncc([N+](=O)[O-])s1`, the Potency is 12 µM (active) in the experiment with DIV17 and 11.2 µM (active) in the experiment on ICS. Moreover, the Potency result with DIV30, in the experiment with ECU, in the experiment on FAB9, in the experiment with JCK, in the experiment on N140 and in the experiment on P93_24 was “inactive” in each case. The Potency entry with P94_40, in the experiment with PAD, in the experiment on PC15, with PC26, with PC49 and with SC27B was “inactive” throughout. The Potency result with TAB109, with TAB113 and in the experiment with TAB165 was “inactive” throughout.
Regarding `O=P(O)(O)C(O)(Cc1cccnc1)P(=O)(O)O`, the Potency entry in the experiment on DIV17, in the experiment on Dd2, in the experiment with ECU, in the experiment on FAB9, in the experiment on GB4 and in the experiment with HB3 was “inactive” throughout. Further, the Potency entry in the experiment on ICS, with JCK, in the experiment on N140, with P93_24, in the experiment on P94_40 and in the experiment on PAD was “inactive” each time. Besides, the Potency result in the experiment with PC15, in the experiment with PC26, in the experiment on PC49, in the experiment with SC27B, in the experiment with TAB109 and in the experiment on TAB113 was “inactive” in each case. In the experiment on TAB165, the Potency entry is “inactive”.
In the case of `CCOc1cc(N)c(Cl)cc1C(=O)NCC1CN(Cc2ccc(F)cc2)CCO1` (configuration not stated), the Potency was 10 µM (active) with ECU; 12 µM (active) in the experiment on GB4; 8.91 µM (active) in the experiment on HB3; 3.98 µM (active) in the experiment with ICS; 6.31 µM (active) with P93_24; 11.2 µM (active) in the experiment with P94_40. For the same compound, the Potency in the experiment with PAD was 11.2 µM (active); with SC27B, 8.91 µM (active); in the experiment on TAB109, 10 µM (active); in the experiment on TAB113 it was 14.1 µM (active); with TAB165, 6.31 µM (active).
For `CC1=CC(=O)c2ccccc2C1=O`, the Potency entry in the experiment with DIV30, in the experiment on Dd2, in the experiment on ECU, with FAB9, in the experiment on HB3 and with JCK was “inactive” throughout. The Potency result with N140, in the experiment with P93_24, in the experiment on P94_40, in the experiment on PAD, with PC26 and with PC49 was “inactive” each time. Besides, the Potency entry with SC27B, in the experiment with TAB109, with TAB113 and with TAB165 was “inactive” each time.
Regarding `S=P(N1CC1)(N1CC1)N1CC1`, the Potency entry with DIV17, in the experiment with Dd2, in the experiment on ECU, in the experiment with FAB9, in the experiment on GB4 and in the experiment on HB3 was “inactive” throughout. The Potency result with ICS, with JCK, with N140, with P93_24, in the experiment with P94_40 and in the experiment on PAD was “inactive” in each case. For the same compound, the Potency entry in the experiment with PC15, in the experiment with PC26, with PC49, in the experiment on SC27B, with TAB109 and with TAB113 was “inactive” each time. In the experiment with TAB165, the Potency entry was “inactive”.
In the case of `CCn1cc(C(=O)O)c(=O)c2cc(F)c(N3CCNCC3)nc21`, the Potency entry in the experiment on DIV17, in the experiment with DIV30, with ECU, in the experiment on FAB9, with GB4 and with HB3 was “inactive” throughout. For the same compound, the Potency entry in the experiment with JCK, in the experiment on N140, with P94_40, in the experiment on PAD, in the experiment with PC15 and in the experiment with PC26 was “inactive” each time. Moreover, the Potency result in the experiment with PC49, with SC27B and in the experiment with TAB113 was “inactive” throughout.
Regarding `COc1cccc(N(C)C(=S)Oc2ccc3c(c2)CCCC3)n1`, the Potency result in the experiment on DIV17, with Dd2, in the experiment with ECU, in the experiment on FAB9, in the experiment on GB4 and in the experiment with HB3 was “inactive” throughout. In addition, the Potency result in the experiment on JCK, in the experiment on N140, in the experiment with P93_24, in the experiment with PAD, in the experiment on PC15 and in the experiment with PC26 was “inactive” each time. In addition, the Potency result with PC49, in the experiment with SC27B and in the experiment on TAB109 was “inactive” each time.
As to `Cc1oc(=O)oc1CN1CCN(c2cc3c(cc2F)c(=O)c(C(=O)O)c2n3C(C)S2)CC1` (configuration not stated), the Potency with DIV17 was 16.9 µM (active); with Dd2, 7.08 µM (active); in the experiment on ECU, 10 µM (active); with GB4, 7.57 µM (active); in the experiment on HB3, 8.91 µM (active); in the experiment with ICS, 7.08 µM (active). Moreover, the Potency in the experiment on P93_24 is 5.01 µM (active); in the experiment on P94_40 it was 7.94 µM (active); in the experiment on SC27B, 8.91 µM (active); in the experiment on TAB109, 4.47 µM (active); in the experiment with TAB113, 7.94 µM (active); in the experiment on TAB165 it was 5.01 µM (active). The Potency result in the experiment on PC49 is “inactive”.
Regarding `CC(N)C12CC3CC(CC(C3)C1)C2` (configuration not stated), the Potency entry in the experiment on Dd2, in the experiment with ECU, with FAB9, with HB3, in the experiment with ICS and in the experiment on PAD was “inactive” throughout. For the same compound, the Potency entry in the experiment with PC15, in the experiment with PC26 and in the experiment on PC49 was “inactive” each time. The Potency in the experiment on GB4 was 6.75 µM (active).
